Results on seven molecules are retold here after PubChem BioAssay (EPA / NIEHS).

Molecules are shown by their SMILES. Inconclusive results are not listed. Activity calls are given as the source filed them. How the source made its calls, unless noted: active means hit-call score of the fitted dose curve at least 0.9, where 1 is the maximum; inactive means score below 0.9.

A short description of assay [1]: ATG_DR4_LXR_CIS: Attagene CIS-FACTORIAL HepG2 Assay for human Liver X Receptor (LXR), DR4 submotif (AID 2282929). The following applies: HepG2 Attagene DR4 cis-reporter, mRNA transcription; actives raise or lower the signal. In outline: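 HepG2 cells transiently transfected with cis-promoter-driven multiplexed reporter units (DR4 element) were dosed for 24 h. Reporter mRNA was quantified by RT-PCR, fluorescent primer extension, HpaI digestion and capillary electrophoresis; bidirectional fitting versus DMSO baseline.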

The nature of assay [2]: ATG_Ets_CIS: Attagene CIS-FACTORIAL HepG2 Assay for human Erythroblast Transformation Specific (ETS) (AID 2282941). Conditions: HepG2 ETS cis-reporter transcription, actives raise or lower the signal. Summed up: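 Bidirectional fit versus DMSO of reporter mRNA signal, detected by RT-PCR and capillary electrophoresis in HepG2 cells transiently transfected with cis-element reporters and dosed 24 h.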

Assay [3] can be described thus: ATG_M_06_CIS: Attagene CIS-FACTORIAL HepG2 Assay for M06 Transcription Factor (Internal Marker) (AID 2282950). The following applies: HepG2 Attagene CIS-FACTORIAL M06 internal marker reporter; actives raise or lower the signal. In outline: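 One of many multiplexed endpoints: HepG2 reporter mRNA after 24 h dosing, detected by RT-PCR and capillary electrophoresis fluorescence; gain or loss of signal analysed against DMSO.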

Assay [4] concerns the target Hypoxia-inducible factor 1-alpha (Homo sapiens) (UniProt Q16665). The assay is described as follows: ATG_HIF1a_CIS: Attagene CIS-FACTORIAL HepG2 Assay for human Hypoxia Inducible Factor 1 (HIF1A) (AID 2282951). Conditions: HepG2 Attagene cis-factorial HIF1a reporter transcription; actives raise or lower the signal. Summed up:
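HepG2 cells transiently transfected with multiplexed cis-promoter reporter units; reporter mRNA read 24 h after dosing by RT-PCR, 6-FAM primer-extension labelling, HpaI digestion and capillary electrophoresis. Bidirectional fit versus DMSO baseline.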

Assay [5] concerns the target Hepatocyte nuclear factor 6 (Homo sapiens) (UniProt Q9UBC0). The assay is described as follows: ATG_HNF6_CIS: Attagene CIS-FACTORIAL HepG2 Assay for human Hepatocyte Nuclear Factor 6 (HNF6) (AID 2282952). Conditions: HepG2 Attagene cis-factorial HNF6 reporter transcription; actives raise or lower the signal. In outline: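 Readout: fluorescent reporter-transcript fragments resolved by capillary electrophoresis after RT-PCR, reflecting endogenous factor activity in transfected HepG2. Exposure 24 h. Gain or loss of signal fitted bidirectionally against DMSO.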

In assay [6] the target is Heat shock factor protein 1 (Homo sapiens) (UniProt Q00613). The assay is described as follows: ATG_HSE_CIS: Attagene CIS-FACTORIAL HepG2 Assay for human Heat Shock Transcription Factor 1 (HSE) (AID 2282953). Conditions: HepG2 HSE cis-reporter, Attagene RNA transcription; actives raise or lower the signal. Summed up:
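Using HepG2 with transfected cis-driven reporter constructs, compound effects on endogenous factor activity are scored as reporter mRNA change at 24 h. Detection: RT-PCR, HpaI digestion, capillary electrophoresis; bidirectional fitting to DMSO.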

The nature of assay [7]: ATG_Sox_CIS: Attagene CIS-FACTORIAL HepG2 Assay for human SRY-box transcription factor (SOX) (AID 2282960). The following applies: HepG2 Attagene cis-factorial SOX reporter, mRNA; actives raise or lower the signal. Summed up: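 HepG2 cells transiently transfected with cis-element-driven multiple reporter transcription units, dosed 24 h; reporter mRNA measured by RT-PCR, FAM labelling, HpaI digestion and capillary electrophoresis. Bidirectional fit versus DMSO baseline.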

Assay [8] is described as follows: ATG_TA_CIS: Attagene CIS-FACTORIAL HepG2 Assay for human TA Basal Promoter (AID 2282964). The following applies: HepG2 Attagene CIS-factorial TA basal promoter reporter; actives raise or lower the signal. Summed up:
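Transient MRTU transfection of HepG2 preceded 24 h compound exposure. Reporter mRNA levels were then read by RT-PCR with capillary electrophoresis, and this background-control endpoint was fitted bidirectionally to DMSO.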

Assay [9] is described as follows: ATG_TCF_b_cat_CIS: Attagene CIS-FACTORIAL HepG2 Assay for human T-Cell-Factor with beta-catenin (TCF/b-cat) (AID 2282965). Conditions: HepG2 TCF/beta-catenin cis-reporter transcription, actives raise or lower the signal. In outline: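 Endogenous transcription factor activity is captured through cis-promoter reporter constructs transiently introduced into human HepG2 liver cells. Induced reporter mRNA is measured after 24 h and fitted bidirectionally relative to DMSO.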

Assay [10] can be described thus: ATG_TAL_CIS: Attagene CIS-FACTORIAL HepG2 Assay for human TAL Basal Promoter (AID 2282966).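 Further: background control endpoint measuring basal TAL promoter reporter mRNA not a specific factor.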 The following applies: HepG2 Attagene cis-factorial TAL promoter reporter; actives raise or lower the signal. Summed up:
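HepG2, transient MRTU transfection, 24 h compound exposure; RNA → oligo(dT) RT → PCR → 6-FAM primer extension → HpaI digest → CE fluorescence. Bidirectional curve fit vs DMSO. Background-control readout.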

Assay [11] can be described thus: ATG_TGFb_CIS: Attagene CIS-FACTORIAL HepG2 Assay for human Transforming Growth Factor (TGF) (AID 2282967). Conditions: HepG2 Attagene CIS TGFb reporter, mRNA transcription; actives raise or lower the signal. Summed up:
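After a 24-hour incubation with compound, transfected HepG2 cells were lysed for RNA; reporter cDNA was amplified, fluorescently end-labeled and separated by CE. DMSO served as baseline for bidirectional fits.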

Assay [12] deals with X-box-binding protein 1 (Homo sapiens) (UniProt P17861). The assay is described as follows: ATG_Xbp1_CIS: Attagene CIS-FACTORIAL HepG2 Assay for human X-box Binding Protein 1 (XBP1) (AID 2282972). Conditions: HepG2 XBP1 cis-element reporter, Attagene multiplex; actives raise or lower the signal. Summed up:
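Changes in reporter transcript abundance, read by RT-PCR and capillary electrophoresis, reflect endogenous transcription factor activity. Transfected HepG2 cells received compound for 24 hours; DMSO defined baseline for bidirectional analysis.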

The target in assay [13] is Transcriptional activator Myb (Homo sapiens) (UniProt P10242). The experiment in a line: ATG_Myb_CIS: Attagene CIS-FACTORIAL HepG2 Assay for human Myeloblastosis (Myb) Proto-Oncogene Transcription Factor (AID 2282986). Conditions: HepG2 Attagene CIS-FACTORIAL Myb reporter transcription; actives raise or lower the signal. In outline:
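HepG2 cells were transiently transfected with cis-regulated multiple reporter transcription units reflecting endogenous Myb activity, then exposed to compound for 24 hours. Reporter mRNA was measured by RT-PCR with capillary electrophoresis; bidirectional fitting versus DMSO baseline.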

Assay [14] deals with Nuclear respiratory factor 1 (Homo sapiens) (UniProt Q16656). The assay is described as follows: ATG_NRF1_CIS: Attagene CIS-FACTORIAL HepG2 Assay for human Nuclear Respiratory Factor 1 (NRF1) Orphan Gene (AID 2282987). The following applies: HepG2 NRF1 cis-element reporter, Attagene multiplex; actives raise or lower the signal. Summed up:
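HepG2 cells transiently transfected with multiple reporter transcription units under cis-regulatory promoter control, so endogenous transcription-factor activity is read. After 24 h compound exposure, reporter mRNA quantified by RT-PCR, fluorescent labelling, HpaI digestion and capillary electrophoresis; bidirectional fitting versus DMSO.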

Assay [15] deals with Myc proto-oncogene protein (Homo sapiens) (UniProt P01106). The assay is described as follows: ATG_Myc_CIS: Attagene CIS-FACTORIAL HepG2 Assay for human Myelocytomatosis (Myc) Proto-Oncogene Transcription Factor (AID 2282990). The following applies: HepG2, Attagene cis-reporter transcription factor activity; actives raise or lower the signal. Summed up:
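HepG2, transient MRTU transfection (cis promoters, endogenous TFs); 24 h dosing; TriZol RNA → oligo(dT) RT → PCR → 6-FAM primer extension → HpaI cut → CE. Bidirectional fit vs DMSO.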

Assay [16] can be described thus: ATG_NRF2_ARE_CIS: Attagene CIS-FACTORIAL HepG2 Assay for human Nuclear Factor Erythroid 2 Related Factor 2 (NFR2) response to Antioxidant Response Elements (ARE) (AID 2282992). The following applies: HepG2 Attagene ARE/NRF2 reporter, transcription factor activity; actives raise or lower the signal. Summed up: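 Using transiently transfected HepG2 cells exposed for 24 h, reporter mRNA levels were determined by RT-PCR with fluorescent primer extension and capillary electrophoresis, analysed for gain or loss of signal against DMSO.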

Assay [17] can be described thus: ATG_Oct_MLP_CIS: Attagene CIS-FACTORIAL HepG2 Assay for human Octamer-Binding Transcription Factor (Oct) (AID 2282993). The following applies: HepG2 Attagene cis-factorial Oct reporter, mRNA; actives raise or lower the signal. In outline:
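Transfected HepG2 cells, 24 h treatment. Reporter mRNA quantified by RT-PCR–capillary electrophoresis; bidirectional fitting against DMSO.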

The target in assay [18] is Cellular tumor antigen p53 (Homo sapiens) (UniProt P04637). The assay is described as follows: ATG_p53_CIS: Attagene CIS-FACTORIAL HepG2 Assay for human p53 Transcription Factor (AID 2282994). Conditions: HepG2 p53 cis-element reporter, Attagene mRNA; actives raise or lower the signal. In outline:
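In HepG2 cells, reporter transcription units under cis-regulatory promoters were transiently introduced. Following 24 h treatment, RNA was processed to labelled, digested cDNA fragments read by capillary electrophoresis; fitting was bidirectional versus DMSO.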

Assay [19] deals with Nuclear receptor subfamily 1 group I member 2 (Homo sapiens) (UniProt O75469). The assay is described as follows: ATG_PXR_TRANS: Attagene TRANS-FACTORIAL HepG2 Assay for human Pregnane X Receptor (PXR) (AID 2283008; active means hit-call score of the fitted dose curve at least 0.9, where 1 is the maximum). In outline:
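Multiplexed TRANS reporter panel in HepG2; this component tracks PXR-Gal4-driven reporter mRNA after 24 h dosing, measured by RT-PCR with capillary electrophoresis fluorescence, fitted against DMSO.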

The nature of assay [20]: ATG_XTT_Cytotoxicity: Cytotoxicity Assessment in the Attagene TRANS-FACTORIAL HepG2 Assay (AID 2283584; active means hit-call score of the fitted dose curve at least 0.9, where 1 is the maximum). In outline: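 XTT readout of cell number in transfected HepG2 cells, 24 h post-dosing; DMSO serves as negative control and baseline, with activity taken as loss of viability signal.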

Sequence of Hypoxia-inducible factor 1-alpha (Homo sapiens) (Q16665 whole entry, looked up): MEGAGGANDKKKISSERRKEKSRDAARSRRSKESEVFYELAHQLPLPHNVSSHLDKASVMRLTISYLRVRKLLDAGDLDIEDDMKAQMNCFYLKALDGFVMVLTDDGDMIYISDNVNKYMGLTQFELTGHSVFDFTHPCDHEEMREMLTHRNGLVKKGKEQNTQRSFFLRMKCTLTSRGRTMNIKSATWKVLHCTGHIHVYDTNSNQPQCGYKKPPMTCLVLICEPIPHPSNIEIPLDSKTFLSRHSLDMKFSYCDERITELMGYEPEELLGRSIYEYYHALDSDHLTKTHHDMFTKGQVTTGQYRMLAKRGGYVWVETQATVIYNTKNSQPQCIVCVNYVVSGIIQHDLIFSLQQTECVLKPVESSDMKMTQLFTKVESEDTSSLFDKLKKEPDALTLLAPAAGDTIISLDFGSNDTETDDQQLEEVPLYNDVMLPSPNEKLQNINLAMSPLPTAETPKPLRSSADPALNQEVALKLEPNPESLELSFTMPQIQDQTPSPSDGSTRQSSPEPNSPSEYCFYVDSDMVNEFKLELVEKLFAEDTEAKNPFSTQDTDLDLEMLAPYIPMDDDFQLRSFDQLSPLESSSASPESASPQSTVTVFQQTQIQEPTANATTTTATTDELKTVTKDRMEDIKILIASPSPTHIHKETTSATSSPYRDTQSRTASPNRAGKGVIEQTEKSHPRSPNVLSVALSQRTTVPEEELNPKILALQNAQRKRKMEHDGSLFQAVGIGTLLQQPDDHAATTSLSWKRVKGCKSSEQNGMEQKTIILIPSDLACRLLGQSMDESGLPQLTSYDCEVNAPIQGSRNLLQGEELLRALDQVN
Sequence of Heat shock factor protein 1 (Homo sapiens) (Q00613 whole entry, looked up): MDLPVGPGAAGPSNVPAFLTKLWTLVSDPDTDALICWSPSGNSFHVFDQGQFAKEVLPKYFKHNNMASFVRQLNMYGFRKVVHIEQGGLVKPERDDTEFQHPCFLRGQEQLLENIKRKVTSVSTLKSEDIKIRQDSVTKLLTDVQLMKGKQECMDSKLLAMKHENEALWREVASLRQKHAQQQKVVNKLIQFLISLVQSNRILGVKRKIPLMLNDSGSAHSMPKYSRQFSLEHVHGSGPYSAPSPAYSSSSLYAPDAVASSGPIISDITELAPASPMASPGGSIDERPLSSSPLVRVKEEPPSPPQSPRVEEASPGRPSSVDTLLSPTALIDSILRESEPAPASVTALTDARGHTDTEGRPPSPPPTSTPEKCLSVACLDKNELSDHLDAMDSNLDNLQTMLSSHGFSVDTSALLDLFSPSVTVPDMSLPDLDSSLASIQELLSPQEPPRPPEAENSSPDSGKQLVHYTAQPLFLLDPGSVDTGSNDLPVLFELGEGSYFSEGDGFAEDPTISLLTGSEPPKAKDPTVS
Sequence of Nuclear respiratory factor 1 (Homo sapiens) (Q16656 whole entry, looked up): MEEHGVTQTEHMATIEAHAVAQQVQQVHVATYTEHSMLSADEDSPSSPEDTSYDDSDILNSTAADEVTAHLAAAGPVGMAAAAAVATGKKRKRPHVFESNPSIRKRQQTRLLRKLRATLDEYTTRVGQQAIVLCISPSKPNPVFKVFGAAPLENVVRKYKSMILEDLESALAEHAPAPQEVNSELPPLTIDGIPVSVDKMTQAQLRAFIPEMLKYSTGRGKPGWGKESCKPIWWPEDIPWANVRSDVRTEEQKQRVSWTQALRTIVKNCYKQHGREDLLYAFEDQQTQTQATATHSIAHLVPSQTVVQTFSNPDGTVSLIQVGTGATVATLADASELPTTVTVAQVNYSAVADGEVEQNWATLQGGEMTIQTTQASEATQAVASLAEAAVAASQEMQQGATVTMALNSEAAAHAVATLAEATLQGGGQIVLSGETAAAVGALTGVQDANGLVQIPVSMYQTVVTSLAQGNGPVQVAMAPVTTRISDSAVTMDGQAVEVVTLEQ
Sequence of Myc proto-oncogene protein (Homo sapiens) (P01106 whole entry, looked up): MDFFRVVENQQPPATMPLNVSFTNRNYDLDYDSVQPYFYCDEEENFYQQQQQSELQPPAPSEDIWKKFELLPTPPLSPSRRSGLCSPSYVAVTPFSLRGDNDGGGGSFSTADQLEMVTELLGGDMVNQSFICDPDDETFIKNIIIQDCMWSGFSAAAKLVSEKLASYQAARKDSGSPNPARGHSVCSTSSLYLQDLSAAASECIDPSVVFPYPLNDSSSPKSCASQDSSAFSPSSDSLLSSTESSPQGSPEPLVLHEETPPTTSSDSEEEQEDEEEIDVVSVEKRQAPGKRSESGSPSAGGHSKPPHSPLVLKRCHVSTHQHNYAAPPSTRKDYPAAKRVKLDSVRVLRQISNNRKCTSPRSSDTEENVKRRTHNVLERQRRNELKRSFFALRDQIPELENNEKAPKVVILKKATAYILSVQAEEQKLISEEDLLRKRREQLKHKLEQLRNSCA
Sequence of Transcriptional activator Myb (Homo sapiens) (P10242 whole entry, looked up): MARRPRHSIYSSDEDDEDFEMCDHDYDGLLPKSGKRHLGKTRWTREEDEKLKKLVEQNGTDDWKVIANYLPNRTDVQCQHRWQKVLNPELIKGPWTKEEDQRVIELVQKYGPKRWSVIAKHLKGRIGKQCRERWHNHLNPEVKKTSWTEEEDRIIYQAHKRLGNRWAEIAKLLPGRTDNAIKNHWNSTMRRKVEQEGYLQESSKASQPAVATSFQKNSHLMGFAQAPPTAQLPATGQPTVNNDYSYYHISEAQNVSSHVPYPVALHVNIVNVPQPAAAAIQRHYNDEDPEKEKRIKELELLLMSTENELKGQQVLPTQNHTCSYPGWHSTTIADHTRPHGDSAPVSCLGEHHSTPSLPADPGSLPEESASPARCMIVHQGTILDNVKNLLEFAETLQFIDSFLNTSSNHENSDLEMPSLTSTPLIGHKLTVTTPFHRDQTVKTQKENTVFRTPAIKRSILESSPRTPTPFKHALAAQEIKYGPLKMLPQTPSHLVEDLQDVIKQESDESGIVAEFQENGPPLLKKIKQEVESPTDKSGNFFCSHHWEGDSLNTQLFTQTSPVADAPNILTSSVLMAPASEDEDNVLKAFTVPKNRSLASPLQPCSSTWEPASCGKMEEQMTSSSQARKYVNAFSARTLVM
Sequence of X-box-binding protein 1 (Homo sapiens) (P17861 whole entry, looked up): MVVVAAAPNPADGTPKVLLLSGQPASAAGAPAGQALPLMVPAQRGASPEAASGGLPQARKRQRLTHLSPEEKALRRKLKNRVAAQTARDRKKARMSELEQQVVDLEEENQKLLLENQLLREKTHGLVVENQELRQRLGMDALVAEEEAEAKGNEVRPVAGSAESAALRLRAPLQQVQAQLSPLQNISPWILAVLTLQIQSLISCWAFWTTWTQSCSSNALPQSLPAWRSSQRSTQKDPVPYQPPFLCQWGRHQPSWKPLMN
Sequence of Nuclear receptor subfamily 1 group I member 2 (Homo sapiens) (O75469 whole entry, looked up, the tested form may be a part): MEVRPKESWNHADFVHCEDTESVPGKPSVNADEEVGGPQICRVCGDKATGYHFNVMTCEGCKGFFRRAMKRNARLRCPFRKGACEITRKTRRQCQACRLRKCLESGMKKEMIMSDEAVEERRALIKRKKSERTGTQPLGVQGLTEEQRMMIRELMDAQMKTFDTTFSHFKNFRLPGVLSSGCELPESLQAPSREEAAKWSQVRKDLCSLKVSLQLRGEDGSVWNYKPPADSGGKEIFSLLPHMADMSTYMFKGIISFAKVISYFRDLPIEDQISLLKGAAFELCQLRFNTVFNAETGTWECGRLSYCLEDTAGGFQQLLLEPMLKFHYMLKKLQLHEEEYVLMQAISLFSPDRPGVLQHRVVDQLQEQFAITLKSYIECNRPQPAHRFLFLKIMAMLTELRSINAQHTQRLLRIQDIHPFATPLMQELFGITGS
Sequence of Cellular tumor antigen p53 (Homo sapiens) (P04637 whole entry, looked up, the tested form may be a part): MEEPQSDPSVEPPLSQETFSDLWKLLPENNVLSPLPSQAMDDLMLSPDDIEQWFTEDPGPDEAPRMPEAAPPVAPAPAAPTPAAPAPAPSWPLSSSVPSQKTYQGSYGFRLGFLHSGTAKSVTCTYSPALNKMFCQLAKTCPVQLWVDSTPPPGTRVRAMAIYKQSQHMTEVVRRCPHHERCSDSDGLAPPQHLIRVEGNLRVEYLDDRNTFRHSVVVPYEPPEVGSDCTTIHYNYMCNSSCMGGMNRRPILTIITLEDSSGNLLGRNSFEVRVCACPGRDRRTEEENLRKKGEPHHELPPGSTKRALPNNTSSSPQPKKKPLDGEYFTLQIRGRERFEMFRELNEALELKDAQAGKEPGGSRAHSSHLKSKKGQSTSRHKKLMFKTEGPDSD
Sequence of Hepatocyte nuclear factor 6 (Homo sapiens) (Q9UBC0 whole entry, looked up, the tested form may be a part): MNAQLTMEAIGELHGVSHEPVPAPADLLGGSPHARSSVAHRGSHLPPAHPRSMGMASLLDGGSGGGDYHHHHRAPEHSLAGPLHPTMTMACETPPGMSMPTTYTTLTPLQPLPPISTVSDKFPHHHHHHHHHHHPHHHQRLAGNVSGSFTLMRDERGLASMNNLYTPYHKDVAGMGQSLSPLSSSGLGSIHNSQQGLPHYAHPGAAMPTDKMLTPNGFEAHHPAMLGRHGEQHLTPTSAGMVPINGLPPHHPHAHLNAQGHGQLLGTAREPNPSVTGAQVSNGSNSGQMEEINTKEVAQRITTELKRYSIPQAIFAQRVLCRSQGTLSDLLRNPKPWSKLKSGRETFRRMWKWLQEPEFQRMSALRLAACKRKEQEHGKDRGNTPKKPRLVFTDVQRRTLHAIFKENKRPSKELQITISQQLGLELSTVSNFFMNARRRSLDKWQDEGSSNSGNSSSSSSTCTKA

As usually defined, the AC50 is the midpoint of the concentration-response curve, whichever way the signal moves. Take `OCCN(CCO)c1cccc(Cl)c1`: the molecule was classed as inactive in assay [1], in assay [2], in [3], in assay [4], in [5] and in [6]. For the same molecule, the molecule was classed as inactive in assay [7], in assay [8], in [9], in assay [10], in [11] and in [12]. Besides, the result in assay [13], in assay [14], in [15], in assay [17], in assay [18] and in [19] was inactive. Moreover, in [20], the molecule was called inactive. Besides, the half-maximal activity concentration (AC50) in assay [16] is 175 µM (active).

As to `CN(C)CCC(c1ccc(Cl)cc1)c1ccccn1` (stereo not drawn), the molecule was classed as inactive in [1], in assay [2], in assay [6], in [8], in [9] and in assay [10]. For the same molecule, the result in assay [11], in assay [12], in [13], in assay [14], in [15] and in assay [16] was inactive. For the same molecule, the molecule was called inactive in assay [17], in assay [18], in assay [19] and in [20].

Take `CCCOCCC`: the call in assay [1], in assay [3], in [4], in assay [5], in assay [6] and in [7] was inactive. In addition, the result in assay [8], in assay [9], in assay [11], in assay [12], in assay [13] and in assay [14] was inactive. Also, the molecule was called inactive in [15], in [16], in assay [17], in assay [18], in [19] and in [20].

Take `O=C1NC(=O)C2CC=CCC12` (stereo not drawn): the molecule was called inactive in assay [1], in assay [2], in [4], in assay [5], in [6] and in [7]. Besides, the result in [8], in assay [9], in [10], in assay [11], in assay [12] and in assay [13] was inactive. The molecule was called inactive in assay [14], in assay [15], in assay [16], in assay [17], in [18] and in [19]. In addition, the outcome in assay [20] was inactive.

Turning to `Brc1ccc(Oc2ccc(Br)cc2)cc1`, the molecule was classed as inactive in assay [1], in assay [2], in assay [3], in assay [4], in assay [5] and in assay [6]. Moreover, the molecule was classed as inactive in [7], in [8], in assay [9], in [10], in assay [12] and in [13]. The outcome in assay [14], in assay [15], in assay [17] and in assay [18] was inactive. Besides, the AC50 is 100 µM (active) in assay [11], 66.4 µM (active) in assay [16] and 7.35 µM (active) in [19].

Regarding `C=C1CC[C@H]2C[C@@H]1C2(C)C`, the outcome in assay [1], in assay [3], in assay [4], in assay [5], in assay [6] and in assay [7] was inactive. In addition, the call in assay [8], in [9], in [10], in assay [11], in assay [12] and in assay [13] was inactive. Also, the result in assay [14], in assay [15], in assay [17] and in [20] was inactive. The AC50 in assay [16] is 21.9 µM (active); in assay [19], 10.4 µM (active).

As for `O=C(OCc1ccccc1)c1ccccc1`, the molecule was called inactive in assay [1], in assay [2], in assay [3], in assay [5], in assay [6] and in assay [8]. Also, the molecule was classed as inactive in [9], in assay [10], in [11], in assay [12], in assay [13] and in [14]. For the same molecule, the result in [15], in [16], in assay [17], in assay [19] and in [20] was inactive. Besides, in assay [4], the half-maximal activity concentration (AC50) was 175 µM (active).
